Reference: PubChem BioAssay AID686978 (National Center for Advancing Translational Sciences (NCATS), 2013)
Screen size: about 420,000 compounds; about 64,000 (15%) were called active. Not shown: some 27% with an inconclusive outcome. These entries were drawn from the full list. Unmarked numbers belong to inactive results. Calls follow the shape of the dose curve; as a rule, active = well fitted inhibition curve with a large enough effect; inconclusive = small, poorly fitted or top-dose-only effect; inactive = flat fitted curve, though single readings scatter.

assay: qHTS for Inhibitors of human tyrosyl-DNA phosphodiesterase 1 (TDP1): qHTS in cells in absence of CPT; conditions: DT40 Tdp1-/- hTDP1 cells, no CPT, ATP luminescence, 48 h; activity change, negative = growth inhibition: at 46.2 µM (top of the series); also: nearly all actives have a fitted effect of over 55% in size
How it was run: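 Seeded 400 DT40-hTDP1 cells/well (vehicle DMSO, no 20 nM CPT); pinned compounds; ≥48 hr at 37 °C; CellTiter-Glo luminescence as viability measure.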
% is scaled to controls: 0 for no effect and ±100 for the full control effect; potency is read from the fitted curve at half-maximal effect.

| SMILES | activity change, negative = growth inhibition [%] | Potency |
| --- | --- | --- |
| CC(=O)c1cccc(-c2cnc3c(NC=O)cc(-c4ccc(N(C)C)cc4)cn23)c1 |  | 8.2 µM (active) |
| Cc1cc(C)c(NC(=O)CN2CCCCCC2)c(C)c1 | 20.9 |  |
| Cc1ccc(Cc2cnc(N)s2)o1 | -4.35 |  |
| Cc1ccc(-n2c(SCC(=O)c3ccccc3)nc3c([nH]c4ccccc43)c2=O)cc1 |  | 3.66 µM (active) |
| COc1ccc(N=Nc2c(-c3ccc(OC)cc3)[nH]oc2=O)cc1 | -12.5 |  |
| O=C(COc1ccccc1)Nc1nonc1NC(=O)COc1ccccc1 | -12.1 |  |
| CCCCCC1CC(COc2ccccc2)OC1=O (stereo unspecified) | 0.957 |  |
| COc1ccc(NC2CCCN(C(=O)c3ccccc3-c3ncc[nH]3)C2)cc1 (stereo unspecified) | -7.25 |  |
| COc1ccc(CNC(=O)C(=O)NCC2OCCN2C(=O)c2ccc(OC)cc2)cc1 (stereo unspecified) | -16.3 |  |
| CCC(=O)N1CCC(C(N)=O)(N2CCCCC2)CC1 | -3.17 |  |
| C=CCNC(=O)CC12CC3CC(C1)CC(CC(=O)NCC=C)(C3)C2 | -16.4 |  |
| O=C(CSc1nc2nccnc2c(=O)n1CCc1c[nH]c2ccccc12)Nc1ccccc1F |  | 8.2 µM (active) |
| COc1ccc(-c2nc(CN3CCC(C(=O)NCc4ccccc4)CC3)c(C)o2)cc1OC | -0.259 |  |
| Nc1ccc(-c2nnc(-c3ccccc3)o2)cc1 | -8.88 |  |
| Cc1ccc(S(=O)(=O)N(CC(=O)NCc2ccco2)c2ccccc2C)cc1 | -25.5 |  |
| Cc1cccc(NC(=O)N2CCCCCC2)c1C | 17.4 |  |

| SMILES | activity change, negative = growth inhibition [%] | Potency |
| --- | --- | --- |
| CC(C)CC(CC(C)C)=NNC(=O)c1ccc(CSc2nncn2C)cc1 | 3 |  |
| Cc1ccc(S(=O)(=O)N2CC[C@H]3[C@@H](C2)C(=O)C[C@@H](c2ccccc2)N3S(=O)(=O)c2ccc(C)cc2)cc1 | -10.3 |  |
| O=C(COC(=O)c1ncc(Cl)c(Cl)c1Cl)NNC(=O)c1ccccc1 | -13.8 |  |
| O=C1C2C3C=CC(C3)C2C(=O)N1c1ncc([N+](=O)[O-])s1 (stereo unspecified) | 11.5 |  |
| COc1ccc(C(=O)NCCNc2ccc([N+](=O)[O-])cn2)cc1 | 9.53 |  |
| COc1cc(-c2nc(-c3ccncc3)no2)cc(OC)c1OC | 0.674 |  |
| CCOC(=O)C1CCCN(C(=O)c2ccc(N(C)C)cc2)CC1 (stereo unspecified) | -22.5 |  |
| O=C(C1=C(O)C(=O)N(CCOCCO)C1c1ccccn1)c1cccs1 (stereo unspecified) | 0.178 |  |
| CC(=O)c1ccc(NC(=O)c2ccc3c(Cl)c4c(nc3c2)CCCC4)cc1 |  | 18.4 µM (active) |
| Cc1cccc(NC(=O)Cc2ccc(Br)cc2)n1 | 1.59 |  |
| CCc1ccccc1NC(=O)Cn1c(=O)n(-c2cccc(C)c2)c(=O)c2c1c1cc(OC)ccc1n2C |  | 2.06 µM (active) |
| COc1ccc(Cc2nnc(NS(=O)(=O)Cc3ccccc3)s2)cc1 | 6.02 |  |
| Cc1ccc(NC(=O)CSCC(=O)N2CCOCC2)cc1 | -23.6 |  |
| C/C(=N/NC(=S)Nc1ccccc1)c1ccc2c(c1)OCO2 |  | 0.517 µM (active) |
| O=C(CSc1nnc(-c2ccncc2)n1C1CCCCC1)Nc1ccccc1 | -10.6 |  |
